PubChem BioAssay AID652128 (Broad Institute, 2013)
This is one part of the list. Records with an inconclusive call do not appear. Activity calls are given as the source filed them.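 How the source made its calls: active means fitted half-maximal concentration for signal loss at or below twice the highest dose tested, in every separate run (actives reach about 64 µM in these data); inconclusive means runs disagree, or flat partial signal loss, or poor fit; inactive means the rest.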

Experiment: DNA-binding compounds via dye displacement, dose response, artefact control for RAD52 inhibitor project, biochemical, fluorescence polarization, cherry-pick (AID 652128)
Settings: Salmon sperm DNA/acridine orange FP displacement

SMILES | outcome | AC50
Cn1ccc(=Nc2ccc(NC(=O)c3ccc(N=c4ccn(C)c5ccc([N+](=O)[O-])cc45)cc3)cc2)cc1 | inactive | –
CN1CCN(CCCNC(=O)c2ccc(/C=C3\Oc4ccccc4N(Cc4ccc(Cl)cc4)C3=O)cc2)CC1 | inactive | –
CN1CCC(CN)(N2CCN(c3ccccc3)CC2)CC1 | inactive | –
CN(C)CCNC(=O)c1ccc(-c2cn3c(-c4ccc(Oc5ccccc5)cc4)cnc3cn2)cc1 | inactive | –
NCCCCCC(=O)N/N=C/c1ccc2nccnc2c1 | inactive | –
CCN1CCCC1CNC(=O)c1ccc2c(c1)NC(=O)/C(=C\c1ccccc1F)S2 (configuration not stated) | inactive | –
CCN(CC)CCn1c2ccc(Cl)cc2c2nc(C)sc21 | inactive | –
CN1CCN(c2nc(Nc3ccc(O)cc3)nc3ccccc23)CC1 | inactive | –
Oc1ccc(N=Cc2sc3ccccc3c2Cl)cc1 | inactive | –
COc1ccc2sc(N(CCCN(C)C)C(=O)c3ccc(S(=O)(=O)N(C)C4CCCCC4)cc3)nc2c1 | inactive | –
CN(Cc1ccccc1F)c1cc2c(c3c1ccn3C)C1CCC2O1 (configuration not stated) | inactive | –
CC(=O)Nc1ccc(Nc2c3ccccc3nc3ccccc23)cc1 | – | 7.66 µM (active)
CC(C)[C@@H](C)/C=C/[C@@H](C)[C@H]1CC[C@@H]2[C@]1(C)CCC1[C@]23C=C[C@]2(C[C@@H](O)CC[C@]12C)N(c1ccc([N+](=O)[O-])cn1)O3 (some centres not stated) | inactive | –
CC(C)C(=O)N1CC(=O)Nc2ccc(F)cc2C1c1ccc(F)cc1 (configuration not stated) | inactive | –
Nc1ccc(OCC(O)C[n+]2ccc(CCS(=O)(=O)[O-])cc2)cc1 (configuration not stated) | inactive | –
C[C@H]1CN([C@@H](C)CO)C(=O)CCCn2nncc2CO[C@@H]1CN(C)C(=O)Nc1ccc(N2CCN(C)CC2)cc1 | inactive | –
CCN(CC)CCCNC(=O)c1cc2c(=O)[nH]c3ccc(C)cc3c2s1 | – | 49.6 µM (active)
Cc1cc(C)c2nc3nc(C)cc(C)c3c(N)c2c1 | – | 30 µM (active)
CCC1CCCCN1CCCNC(=O)c1cc2c(Cl)nc3ccccc3c2s1 (configuration not stated) | – | 49 µM (active)
Cc1cccc(-c2nc3ccc(C(=O)NCCN4CCN(C)CC4)cc3nc2-c2cccc(C)c2)c1 | inactive | –
COc1cccc2sc(N(CCCN(C)C)C(=O)C(c3ccccc3)c3ccccc3)nc12 | inactive | –
CN1CCN(C2Cc3ccc(Cl)cc3Sc3ccc(F)cc32)CC1 (configuration not stated) | inactive | –
CC(=O)Nc1cc(-c2ccc(N3CCN(C)CC3)cc2)cn2c(-c3cccc(C(=O)N(C)C)c3)cnc12 | inactive | –
Cc1ccc(C(=O)N/C(=C/c2ccc(-c3cccc([N+](=O)[O-])c3)o2)C(=O)NCCCN(C)C)cc1 | inactive | –
O=C1CCC(C(=O)OCC(=O)Nc2ccc(OC(F)F)cc2)=NN1 | inactive | –
Nc1ncc(CN2CCCC(C(=O)Nc3ccc(-c4ccco4)cc3)C2)cn1 (configuration not stated) | inactive | –
CCN(CC)CCOc1ccc2c(c1)C(=NNC(=O)c1ccccn1)c1cc(OCCN(CC)CC)ccc1-2 | – | 4.27 µM (active)
